Screening results from PubChem.
Sampled rows, rich in hits. Any-hit rate of the full collection: about 2.5%.
TROY NFkB inh – TROY signaling inhibition. AID 1347056. 360,000 compounds, 0.98% hits. inhibition, % at 10 µM. Q293 LMP1-TROYcd NF-kB luciferase reporter, 4 h;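 active = compounds whose plate-normalised and pattern-corrected inhibition of the luciferase reporter signal at the single screening dose is 50% or more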
LGR2 antag – blocks bursicon-induced cAMP signaling via Drosophila LGR2. HEK293 LGR2, CRE-luciferase, bursicon-stimulated, 4 h. 380,000 compounds, 0.35% hits. inhibition, % at 9.99 µM;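 active = drop in luminescence signal, shown as inhibition above about 50% in the replicate tests, limit read from the data, passing the limit was not always enough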;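 also: agonist challenge used bursicon conditioned medium at about half maximal strength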
LMP1 NFkB inh – Epstein-Barr LMP1 NF-kappaB reporter inhibition | LMP1-induced NF-kappaB luciferase reporter cells, luminescence | inhibition, % at 12.5 µM | 350,000 compounds, 0.69% hits; in the data active = inhibition above about 41%;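 also: 0% = neutral control wells and 100% = reference inhibitor control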
EWS-Fli block – blocks EWS/Fli oncoprotein-driven transcription; inhibition, % at 12.6 µM; AID 651661; 350,000 compounds, 0.67% hits; A673 NR0B1-luciferase reporter, viability-normalised;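 active = mean inhibition of at least 50% after viability correction, with every replicate also passing that limit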;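 also: firefly luciferase signal divided by Alamar Blue viability fluorescence both relative to DMSO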
TWEAK-Fn14 inh – blocks TWEAK-Fn14 interaction in a reporter cell assay; TWEAK-stimulated Fn14 reporter cells, luciferase luminescence, 8 h; inhibition, % at 10 µM; 360,000 compounds, 2% hits; AID 1159606; in the data active = inhibition above about 50%
* = called active by the depositor; ? = inconclusive; / = no result shown.

SMILES	TROY NFkB inh	LGR2 antag	LMP1 NFkB inh	EWS-Fli block	TWEAK-Fn14 inh
COc1ccc(-n2c(/C=C3\C(=O)N(C)c4ccccc43)nc3ccccc3c2=O)cc1	29	29	16	5	44
CCC(=O)Oc1oc(-c2ccccc2)nc1C=Nc1ccccc1OC	27	/	0	/	-7
CN(C)C(=O)c1ccc(-c2ccc3n(c2=O)C[C@@H]2[C@@H](CO)[C@H](C(=O)NCCc4ccccc4)N[C@H]32)cc1	/	-16	/	1	/
C[C@@H]1CN([C@H](C)CO)C(=O)Cc2cc(NC(=O)Cc3cn(C)c4ccccc34)ccc2O[C@H]1CN(C)C(=O)Nc1ccc(F)cc1	/	-3	/	1	/
O=C(Nc1nnc(-c2ccccc2)o1)NC1CCCCC1	-31	/	68*	/	0
CCOC(=O)c1cn2nc(N3CCCC3)ccc2n1	48	68*	53*	-51	79*
Cc1ccc(-c2nc3cc(NC(=O)C(C)C)ccc3o2)cc1C	80*	/	0	/	86*
Cn1c(=O)c(C(=O)Nc2ccccn2)c(O)c2ccccc21	30	/	-7	/	56*
NCC[C@@H]1CC[C@@H](NC(=O)C2CCCCC2)[C@H](CO)O1	/	-1	/	-1	/
CN1C(=O)c2cc(NC(=O)c3cccs3)ccc2OC[C@H]2O[C@@H](CC(=O)N3CCCCC3)CC[C@@H]21	/	-9	/	3	/
COc1ccc([C@H]2CC(=O)C=C(c3cc(C)ccc3OC)C2)cc1	7	14	1	60*	10
CN1C(=O)[C@H]2[C@@H](/C=C/c3ccccc3)N3C(=O)CN(Cc4ccccc4)C(=O)[C@@]3(C)[C@H]2C1=O	-7	/	0	-3	2
Cc1ccc(NC(=S)N=Nc2c(O)[nH]c3ccccc23)cc1	-30	1	19	29	29
Cn1c(=NC(=O)c2ccc(S(=O)(=O)N3CCCc4ccccc43)cc2)sc2cc(S(C)(=O)=O)ccc21	2	7	-4	/	-13
Cc1ccnc(NC(=O)c2cc3ccccc3o2)c1	60*	77*	39	75*	91*
COc1cc(OC)c2c(-c3cccc(-c4ccc(N(C)C)cc4)c3)cc(=O)oc2c1	44	-6	14	?	52*
Cc1c(NC(=O)C(c2ccccc2)c2ccccc2)cccc1C(=O)O	-41	-6	-11	-18	2
C/C=C/c1ccc([C@@H]2[C@@H](CO)N(C(C)=O)C23CN(C(=O)c2ccc(F)cc2)C3)cc1	/	-5	/	0	/
CCOC(=O)N/N=C/c1c(C)nn(-c2ccccc2Cl)c1Cl	-108	-39	-16	/	-25
O=C(c1noc2c1CSc1ccccc1-2)N1CCN(c2ccc(Cl)cc2)CC1	-3	-6	68*	/	6
Cc1cc(C)c(O)c(C(=O)CC2CC(=O)NC(=O)C2)c1	/	65*	/	4	/
Cc1c(NC(=O)c2cc3c(s2)-c2ccccc2OC3)cccc1[N+](=O)[O-]	44	0	5	/	62*
N#C[C@H]1[C@H](c2ccc(C#Cc3ccccc3F)cc2)[C@@H](CO)N1C(=O)C1CC1	/	3	/	19	/
COCCCn1c(-c2ccc(S(=O)(=O)N3CCOCC3)cc2)csc1=Nc1ccccc1	29	9	28	/	71*
CC(C)(C)S(=O)(=O)c1cnc2c(-c3ccsc3)cnn2c1N	-30	-73	-23	-8	-21
SMILES	TROY NFkB inh	LGR2 antag	LMP1 NFkB inh	EWS-Fli block	TWEAK-Fn14 inh
COc1ccc(NC(=O)COC(=O)/C=C/c2ccc(OC)c(S(=O)(=O)N3CCOCC3)c2)cc1	-17	-10	54*	/	-2
Cc1ccc(NC(=O)Cc2ccc(Cl)cc2)cc1S(=O)(=O)N1CCCCCC1	31	16	3	19	49
O=C(O)CCSc1nc2ccccc2s1	69*	-10	11	/	92*
CCCCN(CC)C(=S)Nc1ccc2nc(N3CCN(C)CC3)cc(C)c2c1	68*	-9	10	-10	55*
N#CC1=C(N)SC(N)=C(C#N)C1c1ccnc2ccccc12	13	/	4	/	26
CCNC(=S)Nc1ccc(Cl)cc1	-7	/	0	-9	8
COc1ccc(/C=C/c2ccc3cccc(O)c3n2)c(OC)c1OC	-44	-92	-4	-27	81*
Cc1cc(C(=O)N2CC=C(c3ccccc3)CC2)c2ccccc2n1	24	-16	10	72*	4
CC(C)NC(=O)CSc1ncccc1-c1nc2ccccc2[nH]1	4	-2	-11	-21	-4
COc1ccc(CN2CC(C(=O)N3CCOCC3)CC2=O)cc1 (configuration not stated)	-4	/	-5	/	2
COc1ccc2c3c([nH]c2c1)[C@@H](CO)N(C(=O)c1ccccn1)CC31CN(C(=O)C2CCCC2)C1	/	2	/	-5	/
COc1ccccc1-c1ccc2c(c1)O[C@H](CN(C)CC1CC1)[C@H](C)CN([C@H](C)CO)S2(=O)=O	/	-6	/	-12	/
C[C@H](CO)N1C[C@H](C)[C@@H](CN(C)C(=O)Nc2cccc3ccccc23)Oc2ccc(NS(=O)(=O)c3cccs3)cc2C1=O	/	12	/	13	/
COc1cccc(CN(C)C(=O)c2cc(COc3ccc4ncccc4c3)on2)c1	41	17	-1	11	59*
C[C@H]1CN([C@@H](C)CO)C(=O)c2cccc(NC(=O)Nc3ccc4c(c3)OCO4)c2O[C@@H]1CN(C)C(=O)NC1CCCCC1	/	-32	/	-11	/
COc1ccc(C(=O)Nc2ccc3c(c2)C(=O)N(C)C[C@@H](OC)[C@@H](C)CN[C@@H](C)CO3)cc1	/	-21	/	1	/
CCOC(=O)c1cc2c(=O)n3ccccc3nc2n(C(C)C)c1=NC(=O)c1c(-c2c(F)cccc2Cl)noc1C	-9	-9	-41	/	57*
C/C=C/c1cnc2c(c1)C(=O)N([C@H](C)CO)C[C@@H](C)[C@H](CN(C)S(=O)(=O)c1cn(C)cn1)O2	/	4	/	-8	/
Cc1ccc(NC(=O)/C=C/c2ccc(S(=O)(=O)N3CCOCC3)cc2)cc1S(=O)(=O)N(C)C	53*	48	11	26	68*
Cc1ccc(NC(=O)c2cc(-n3cnnc3)ccc2Cl)cc1	-20	/	-2	/	-15
C=C(C)C(=O)Oc1ccc(N2C(=O)CCC2=O)cc1	4	-3	8	6	1
CCCSc1nnc(CSc2nc3ccccc3s2)n1-c1ccccc1	53*	/	8	/	18
